# Laboratory results reported in PubChem BioAssay AID2551 (National Center for Advancing Translational Sciences (NCATS), 2010).
# About 17,000 (5.5%) of roughly 310,000 compounds were called active. Inconclusive results (about 11%) are left out. What follows is part of a selection rich in actives, with near analogues and random picks from the rest. Unmarked numbers belong to inactive results. Calls follow the shape of the dose curve; as a rule, active = well fitted inhibition curve with a large enough effect; inconclusive = small, poorly fitted or top-dose-only effect, or effect the other way; inactive = no such curve, though single readings can be large or run the other way.
# Molecular target: Nuclear receptor ROR-gamma (Mus musculus) (UniProt P51450)
# Assay: qHTS for inhibitors of ROR gamma transcriptional activity; also: nearly all actives have a fitted effect of over 60% in size
# Settings: Drosophila S2 Gal4-RORgamma UAS-luciferase reporter, 20 h; series mostly up to 53.6 µM; activity change, negative = inhibition: at the top concentration
# Procedure, shortened: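 Stable Schneider cell line, Gal4 DNA-binding domain fused to ROR gamma, UAS-luciferase. Cmpd 1 hr RT → CuSO4 700 uM final → 20 hr RT → luciferase reagent 10 min → luminescence.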
# % is scaled to controls: 0 for no effect and ±100 for the full control effect; potency is read from the fitted curve at half-maximal effect.
# Sequence of Nuclear receptor ROR-gamma (Mus musculus) (P51450 whole entry, looked up): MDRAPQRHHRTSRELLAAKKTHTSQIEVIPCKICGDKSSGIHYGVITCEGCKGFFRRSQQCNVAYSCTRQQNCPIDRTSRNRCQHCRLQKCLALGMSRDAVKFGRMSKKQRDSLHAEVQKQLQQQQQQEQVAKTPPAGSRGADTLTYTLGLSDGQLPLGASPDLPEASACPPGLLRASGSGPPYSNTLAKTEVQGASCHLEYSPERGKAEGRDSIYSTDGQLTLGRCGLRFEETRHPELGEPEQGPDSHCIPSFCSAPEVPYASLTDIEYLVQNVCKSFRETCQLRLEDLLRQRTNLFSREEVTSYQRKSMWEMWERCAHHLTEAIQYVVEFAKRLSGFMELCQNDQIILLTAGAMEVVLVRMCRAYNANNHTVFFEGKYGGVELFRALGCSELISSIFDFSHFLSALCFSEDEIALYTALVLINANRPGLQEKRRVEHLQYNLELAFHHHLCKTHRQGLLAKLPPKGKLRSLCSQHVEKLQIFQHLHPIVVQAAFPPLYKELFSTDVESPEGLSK
SMILES,"activity change, negative = inhibition",Potency
COc1ccccc1-n1c(-c2cc(-c3ccco3)[nH]n2)n[nH]c1=S,-40.9%,
CCCCC(CCC(=O)Nc1ccc(C(=O)OCC)cc1)C(=O)O (centres undefined),-35%,
COc1cccc(Cn2c(=O)c(C)nc3cnc(Oc4ccccc4)nc32)c1,22.4%,
CC(NC(=O)C1CCCN(S(=O)(=O)c2ccc(-n3cnnn3)cc2)C1)c1ccc(F)cc1 (centres undefined),-2.24%,
CCOC(=O)c1c(-c2ccccc2)oc2cc(Br)c(O)cc12,-0.0338%,
CS(=O)(=O)Nc1ccccc1N=C(c1ccccc1)c1ccccc1,-31.1% [at 1.91 µM],
CC(C)C(NS(=O)(=O)c1cccs1)C(=O)Nc1nc(C(C)(C)C)cs1 (centres undefined),,11.2 µM (active)
CN(C)C(=O)c1cc(Br)ccc1Cl,5.62%,
Cc1cccc(C(=O)NCCCN(C)CCCNC(=O)c2cccc(C)c2)c1,-5.29%,
O=c1oc2ccccc2cc1-c1cn(-c2ccccc2)c(=S)[nH]1,,1.26 µM (active)
COc1ccc(NC(=O)C(C)N2c3cccc4cccc(c34)S2(=O)=O)c(OC)c1 (centres undefined),16.9%,
COc1cccc(C(=O)Nc2nc3ccc(S(C)(=O)=O)cc3s2)c1,,7.94 µM (active)
Cc1ccc(C(=O)CCC(=O)N(C)CC(=O)Nc2c(Cl)cccc2Cl)cc1,9.26%,
CCOC(=O)c1c(C)nc(-c2ccccc2)nc1NC(=O)C(C)C,13.9%,
CCn1c(SCC(=O)NC2=NCCS2)nnc1C(C)NC(=O)c1ccccc1F (centres undefined),-20.8%,
CC(=O)c1cccc(NC(=O)C2COc3ccccc3O2)c1 (centres undefined),-30.8% [at 1.91 µM],
Cn1c(=O)oc2cc(S(=O)(=O)NCCC(=O)NCc3ccccc3Cl)ccc21,25.2%,
CCOc1ccc(NC(=O)C(C)N2C(=O)c3ccccc3C2=O)cc1 (centres undefined),-2.48%,
Cc1ccc(CS(=O)(=O)c2ncc(Cl)c(C(=O)Nc3nnc(C)s3)n2)cc1,,14.1 µM (active)
S=C(NCCc1ccccc1)NCc1ccccc1Cl,,7.94 µM (active)
CN(C)CCCNC(=S)NCc1ccc(Cl)cc1,3.62%,
COc1ccc(N2CCN(C(=O)c3ccc(N4CCCCS4(=O)=O)cc3)CC2)cc1,29.1%,
CC(=O)N/N=C/c1cc2c(cc1[N+](=O)[O-])OCO2,-16.9%,
CCCc1cc(=O)[nH]c(SCC(=O)N2CCN(S(=O)(=O)c3ccc(C)cc3C)CC2)n1,4.85% [at 10 µM],
CCC(C(=O)NCCC(C)C)N(Cc1ccccc1Cl)C(=O)c1snc(C(N)=O)c1N (centres undefined),9.6%,
CCOc1ccc(S(=O)(=O)Nc2ccc(S(=O)(=O)Nc3cc(OC)ccc3OC)cc2)cc1,30.5%,
Cc1ccc(C(C)C)cc1OCC(=O)Nc1ccccc1N1CCCC1,2.35%,

SMILES,"activity change, negative = inhibition",Potency
O=C1C2CCCN2C(=O)N1CCCCN1CCN(c2cccc(C(F)(F)F)c2)CC1 (centres undefined),-13.4%,
O=c1[nH]nc(CSCc2ccccc2Cl)[nH]1,13.7%,
O=C(Nc1c2c(nn1-c1cccc(Cl)c1)CS(=O)(=O)C2)c1cccs1,-10.5%,
COc1ccc(/C=C(\C#N)C(=O)ONC2=NCCCCC2)cc1,22.8%,
Cc1ccc(NC(=O)Cn2nc(C)c3ccccc3c2=O)c(C)c1,16.6%,
O=C(c1c(F)cccc1F)N1CCN(c2ncc(Br)cn2)CC1,11.8%,
CCn1cc(/C=C(\NC(=O)c2cc(OC)c(OC)c(OC)c2)C(=O)N2CCN(C)CC2)c2ccccc21,0.404%,
O=C(C/C(=N\NC(=O)c1ccccc1Br)C(F)(F)F)c1cccs1,,14.1 µM (active)
COc1ccc(C(CNC(=O)COc2ccc([N+](=O)[O-])cc2)N2CCCCC2)cc1 (centres undefined),-1.04%,
CCOc1nc(NCCN2CCOCC2)nc(Nc2ccc(C)cc2)n1,2.46%,
COc1ccc(CCC(C)N2CCc3ccccc3C2)cc1 (centres undefined),9.94%,
Cc1ccccc1NC(=S)NNC(=O)c1cccc(Br)c1,,11.2 µM (active)
CCOC(=O)CCNC(=O)N1CCCC(C(=O)c2ccccc2SC)C1 (centres undefined),25.3%,
Cc1cc(C)c(C2C3=C(Nc4c2c(C)nn4-c2ccccn2)c2ccccc2C3=O)c(C)c1 (centres undefined),,2.51 µM (active)
C=CC(COCc1ccccc1)N(Cc1ccccc1)S(=O)(=O)c1ccccc1Br (centres undefined),,7.94 µM (active)
Cc1cc(-c2n[nH]c(=S)n2-c2ccc(C)c(C)c2)no1,6.4%,
CCC(CC)c1nnc(NC(=O)C2CCN(C(=O)c3ccco3)CC2)s1,35.8%,
C=CCn1c(-c2sc(-c3ccccc3)nc2C)n[nH]c1=S,,2.51 µM (active)
Cc1cc(=O)oc2cc(OCC(=O)Nc3nnc(C4CC4)s3)ccc12,-12.9%,
CSCCC(NS(=O)(=O)c1ccc(C)cc1)C(=O)NCCc1c[nH]c2ccccc12 (centres undefined),-0.592%,
CCCC(=O)NC(C)C(c1cccs1)N1CCN(c2ccccc2)CC1 (centres undefined),-2.37%,
CCOC(=O)N1CCN(C(c2cccnc2)c2ccc3cccnc3c2O)CC1 (centres undefined),,4.47 µM (active)
COCCN(C(=S)Nc1cccc(Cl)c1C)C(C)c1ccco1 (centres undefined),,7.94 µM (active)
Cn1cccc1/C=N/NC(=O)c1ccc(OC(F)(F)C(F)F)cc1,,2 µM (active)
O=[N+]([O-])c1ccccc1N/N=C1\CCc2ccccc21,22.6%,
COc1ccc(C(=O)NC(C)CCc2ccccc2)c(OC)c1 (centres undefined),38.8%,
CN(C)c1ccc(/C=N/Nc2cc(N3CCOCC3)nc(N3CCOCC3)n2)cc1,25.9%,
